TDP43 rescue: qHTS of TDP-43 Inhibitors; Potency, µM (top dose mostly 46.1 µM), most hits filed as activators; AID 652104, 2013; TDP-43 expressing yeast growth rescue, BacTiter-Glo, 24 h; hit rate 1.8% among 410,000; note: nearly all actives have a fitted effect of over 50% in size
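Cell-based yeast growth screen: TDP-43 expression induced in galactose, inoculum OD600=0.02 after raffinose pregrowth to mid-log. Read-out BacTiter-Glo luminescence at 24 hr, 30 deg C; inhibition of toxicity seen as signal increase.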
FUS yeast rescue: qHTS for Suppressors of FUS Proteinopathy: Primary screen using FUS-linked yeast assay. S. cerevisiae FUS-expressing, growth rescue, OD600, 24 h. Potency, µM (top dose mostly 76.6 µM), hits mostly activators. hit rate 0.24% among 390,000. AID 1347120, 2019; note: nearly all actives have a fitted effect of over 55% in size
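Read-out: OD at 600 nm after 24hr at 30C, reporting rescue of FUS-induced yeast toxicity. Cells at OD 0.005 in galactose (2%) minimal medium; compounds tested in a dilution series; CP55940 titration from 92uM final as control.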
aSyn rescue: qHTS of alpha-syn Inhibitors; Yeast expressing alpha-synuclein, growth rescue, BacTiter-Glo, 24 h; Potency, µM (titrated, usually from 46.1 µM), most hits filed as activators; hit rate 0.14% among 370,000; note: nearly all actives have a fitted effect of over 65% in size
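Screening used galactose-induced yeast with toxic alpha-synuclein levels, exposed to compound for 24 hr at 30 deg C. Cell growth, read with BacTiter-Glo luminescence, gave the measured signal.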
Abeta yeast res: qHTS for compounds that reverse cellular toxicity of Amyloid beta (A-beta) peptide in yeast: Primary Screen; hit rate 0.063% among 410,000; Potency, µM (titrated, usually from 46.1 µM), actives largely listed as activators; AID 1347071, 2019; yeast expressing A-beta42, growth rescue, OD600, 48 h; response scale: 0% DMSO, 100% iron-clioquinol control; note: nearly all actives have a fitted effect of over 55% in size
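Yeast growth medium received pinned compounds, then yeast cells expressing toxic A-beta were added; plates incubated at 30 C for 48 hr. Growth read as absorbance at 600 nm, normalized to DMSO and equimolar FeCl3 plus clioquinol controls.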
Each line names hits and unclear results; the compound was inactive in the other large screens; ! = not confirmed by another sample. This is a sample that favours compounds with a hit; in the whole collection about 2.1% have one here. Calls come from the whole dose curve; as a rule, active = well fitted curve in the direction sought with a large enough effect; inconclusive = small, poorly fitted or top-dose-only effect, or another doubt; inactive = no such curve, though single readings can be large; an effect the other way counts as inactive or inconclusive.

CCOc1ccc(N(C)S(=O)(=O)c2c(C(=O)N3CCC(C)CC3)c(C)n(C)c2C)cc1	none (no result: aSyn rescue)
CCSc1nc2sc3c(c2c(=O)[nH]1)CCCC3	none
O=C(NCc1ccc(F)c(F)c1)c1cccc2c(-c3cccnc3)coc12	TDP43 rescue 13µM
Cc1ccccc1NCc1ccc(O)c2ncccc12	none
COc1ccc(C(=O)Sc2ccc(C)cc2)cc1OC	TDP43 rescue 11µM
Clc1ccccc1OCc1nnc(-c2ccccc2Br)o1	none
OC(C[n+]1cccc(Br)c1)c1ccccc1 (stereo not drawn)	none (no result: TDP43 rescue, FUS yeast rescue, Abeta yeast res)
Cc1ccccc1N1C(=O)CC(N2CCC(C(N)=O)CC2)C1=O (stereo not drawn)	TDP43 rescue 16µM
O=C(Nc1ccccc1Cl)c1cc(C2CCCN(C(=O)CCc3ccccc3)C2)on1 (stereo not drawn)	TDP43 rescue inconclusive
COc1ccc2c(CC(=O)NNC(=O)c3ccc(C)cc3)coc2c1	none
Cc1ccc2nc(NC(=O)CCn3c(=O)sc4ccccc43)sc2c1	TDP43 rescue 20µM
Cc1cc(/C=N/NC(N)=S)c(C)n1-c1ccc(Cl)cc1	TDP43 rescue inconclusive, FUS yeast rescue inconclusive, Abeta yeast res 10µM
O=C(NCCc1csc(-c2cccnc2)n1)c1cccc(C(F)(F)F)c1	TDP43 rescue inconclusive
COc1ccc(S(=O)(=O)NCc2cccn2Cc2cc(C)ccc2C)cc1OC	TDP43 rescue 35µM (no result: aSyn rescue)
COc1ccc(OC)c(Nc2ncnc3sccc23)c1	none
C#CCSc1nnc(CSc2nc3ccccc3s2)n1-c1ccccc1	TDP43 rescue 22µM
C=C1CCN(c2ccc(C(=O)O)cc2[N+](=O)[O-])CC1	TDP43 rescue inconclusive
CCOCc1nnc(NC(=O)c2ccc3c(c2)OCO3)s1	none
COc1ccc(Cn2cc(CN3CC=CS3(=O)=O)nn2)cc1	none (no result: TDP43 rescue, aSyn rescue, Abeta yeast res)
O=C(Nc1cccs1)Nc1ccc(F)cc1F	TDP43 rescue 14µM!
Cc1ccc(C)c(NC(=O)CSc2cccc3cccnc23)c1	TDP43 rescue 5.62µM
Cc1ccc(-c2csc(C(O)(c3ccccc3)C(F)(F)F)n2)cc1C (stereo not drawn)	none
COCCNC(=S)N/N=C/c1c2ccccc2cc2ccccc12	TDP43 rescue inconclusive, Abeta yeast res inconclusive
O=C(Nc1cccc2ccccc12)c1ccco1	TDP43 rescue 15.8µM
CCN(CC)C(=O)CC[C@@H]1CC[C@]2(CCCN(Cc3ccc(Br)cc3)C2)O1	none (no result: TDP43 rescue, aSyn rescue, Abeta yeast res)
COc1ccc(N2CCN(C(=O)c3ccc4c(c3)N(Cc3cc(C)ccc3C)C(=O)c3ccccc3S4=O)CC2)cc1 (stereo not drawn)	none (no result: aSyn rescue)
Cc1ccc(C)n1NC(=O)c1ccccc1	FUS yeast rescue 20µM
Brc1ccc(CSc2nnc(-c3cccnc3)o2)cc1	none
CCc1ccc(-n2c(=O)c3cccnc3n2CC(=O)NCc2ccccc2)cc1	none (no result: aSyn rescue)
Cc1cc(C)cc(-n2ccnc2SCC(=O)Nc2ccc3c(c2)OCO3)c1	none
O=C(Cn1c2ncccc2c(=O)n1-c1ccccc1)NCc1ccccc1	TDP43 rescue 13µM (no result: aSyn rescue)
CC(=O)Nc1ccc(-c2ccnc3c2CC(C(=O)Nc2ccc(C(C)C)cc2)O3)cc1 (stereo not drawn)	FUS yeast rescue inconclusive
COc1ccc(-c2csc(C(NC(C)=O)c3ccc(F)c(F)c3)n2)cn1 (stereo not drawn)	TDP43 rescue 35µM
Cc1ccc(/C(N)=N/OC(=O)N2CCOCC2)cc1	none
CCOc1ccccc1NC(=O)CSc1nc2ccccc2nc1Cc1ccc(C)cc1	TDP43 rescue 25µM (no result: aSyn rescue)
c1ccc(CSc2ncccn2)cc1	none
Cc1onc(-c2ccccc2)c1C(=O)N/N=C/c1cc(Br)c(O)c(Br)c1	none (no result: FUS yeast rescue)
CCCCOc1cccc(C2(C(=O)O)CCCC2)c1	TDP43 rescue 20µM
CCc1ccc2[nH]c(=O)c(C3C(C#N)=C(N)Oc4c3ccc3cccnc43)cc2c1 (stereo not drawn)	FUS yeast rescue 25µM
Cc1ccccc1-n1c(-c2csc3ccccc23)n[nH]c1=S	TDP43 rescue 20µM
CCOC(=O)C1=C(C)N(CC(C)C)C(=O)/C1=C\c1ccc(OCC(=O)Nc2ccccc2)cc1	TDP43 rescue 18µM
Cc1ccnc(NC(=O)c2ccc([N+](=O)[O-])s2)c1	TDP43 rescue 8.9µM
c1ccc(OCCNc2ccn3nc(-c4cccs4)cc3n2)cc1	TDP43 rescue 14µM
COc1ccc(CCNc2ncnc3c2c(-c2ccccc2)cn3-c2ccc(Cl)cc2)cc1OC	TDP43 rescue inconclusive, FUS yeast rescue 14µM (no result: aSyn rescue)
Cn1cnnc1SCC(=O)Nc1sc2c(c1C(N)=O)CCC2	FUS yeast rescue 7.1µM
Cc1scc(-c2n[nH]c(=S)n2C(C)c2ccccc2)c1C (stereo not drawn)	TDP43 rescue 35µM (no result: FUS yeast rescue)
CCCC1CCC(c2ccc(/C(N)=N/O)cc2)CC1 (stereo not drawn)	TDP43 rescue 3.5µM
CCC(C(=O)Nc1ccc(C(C)=O)cc1)n1c(C)c2cnn(-c3ccccc3)c(=O)c2c1C (stereo not drawn)	FUS yeast rescue inconclusive (no result: aSyn rescue)
COCCn1cnnc1SCC(=O)Nc1sc2c(c1C#N)CCC2	none (no result: FUS yeast rescue)
Cc1nnc(SCc2ccccc2Cl)c2cc3occc3n12	TDP43 rescue 35µM, FUS yeast rescue inconclusive (no result: aSyn rescue)
O=S1(=O)CC2c3ccccc3CN2CN1C1CCCC1 (stereo not drawn)	none (no result: TDP43 rescue, aSyn rescue, Abeta yeast res)
COCCCNC(=O)C[C@H]1C[C@@]2(C(=O)OC)C(=C[C@H](COCc3ccccc3)O[C@@H]2C)N(Cc2ccccc2)C1=O	none (no result: TDP43 rescue, aSyn rescue, Abeta yeast res)
C=C1c2nc3ccccc3n2C=C(c2ccc(C)cc2)N1c1ccccc1	TDP43 rescue 14µM (no result: FUS yeast rescue)
CO[C@@H]1[C@@H](OC2OC(C)C(OC3CC(C)(O)C(OC(=O)CC(C)C)C(C)O3)C(N(C)C)C2O)[C@@H](CC=O)C[C@@H](C)C(=O)/C=C\C2O[C@H]2C[C@@H](C)OC(=O)C[C@H]1OC(C)=O (stereo partly drawn)	none (no result: TDP43 rescue, FUS yeast rescue, Abeta yeast res)

Bioassay records deposited in PubChem BioAssay by National Center for Advancing Translational Sciences (NCATS).
